# Data taken from PubChem BioAssay AID485297 (National Center for Advancing Translational Sciences (NCATS), 2010).
# Out of some 320,000 compounds screened, about 9,100 (2.8%) were called active. Where a call stands in place of a potency, no number is given. Inconclusive results (about 3%) are left out. The call rests on the fitted dose curve; in most records, active means well fitted activation curve with a large enough effect; inconclusive means small, poorly fitted or top-dose-only effect; inactive means no such curve, though single readings can be large or run the other way. This excerpt belongs to a sample that is enriched for actives.
# Assay: qHTS Assay for Rab9 Promoter Activators; further: nearly all actives have a fitted effect of over 60% in size
# Conditions: Huh7 Rab9 promoter-luciferase reporter, luminescence, 24 h; series mostly up to 9.22 µM
# How it was run: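 Luciferase signal after 10 min detection reagent at ambient indicates Rab9 promoter upregulation; stably transfected Huh7 cells were treated 24 h with compound in DMSO at 37 °C, 5% CO2.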
# Potency means the concentration at half of the fitted maximal effect.
row,SMILES,Potency
1,Cc1ccc(CSc2ccc(S(=O)(=O)N3CCCCC3)cn2)cc1,inactive
2,Cc1cc(C)nc(N2CCC(C(=O)Nc3ccc4c(c3)OCCO4)CC2)n1,inactive
3,Cc1nc(-c2ccc([N+](=O)[O-])cc2)c(-c2ccccc2)o1,inactive
4,COc1ccc(-c2csc(-c3cccs3)n2)cc1OC,1.78 µM (active)
5,Cc1ccc(NC(=O)c2sccc2C)cc1[N+](=O)[O-],1.78 µM (active)
6,COc1ccc2c(c1)[C@H]1[C@H](CO2)[C@H](c2ccccc2)[C@]2(C)C(=O)Nc3cc(F)c(F)cc3C(=O)N12,inactive
7,Cc1ccc(NNC(=O)c2cccs2)cc1Cl,inactive
8,CC(C)(CNC(=O)Cc1ccc(Cl)cc1Cl)N1CCOCC1,inactive
9,CN(CC(=O)NCc1ccc2c(c1)OCO2)CC(=O)Nc1ccc(F)c(F)c1F,inactive
10,Cc1cc(C(=O)COC(=O)CNC(=O)c2ccc(F)cc2)c(C)n1Cc1ccco1,3.16 µM (active)
11,CC(C)c1ccc(S(=O)(=O)N2CCN(C(C)C(=O)NC3CCCC3)CC2)cc1 (stereo not given),inactive
12,COc1cc(/C=N/O)ccc1OCc1ccc([N+](=O)[O-])cc1,2 µM (active)
13,O=C(CSc1nnnn1C1CCCC1)N1CCCCC1,3.16 µM (active)
14,Cc1c(NS(=O)(=O)c2cc(C(=O)NCCc3ccc(F)cc3)cc(Cl)c2Cl)c(=O)n(-c2ccccc2)n1C,inactive
15,CCOC(=O)c1ccc(NC2Nc3cc(C)nn3S2)cc1 (stereo not given),inactive
16,CN(CCOc1ccccc1)C(=O)c1cc(COc2c(F)cccc2F)on1,inactive
17,N/C(=N\OC(=O)c1ccc([N+](=O)[O-])cc1)c1ccccn1,0.316 µM (active)
18,c1ccc(CN2CCC(N=C3NN=C(c4ccc5c(c4)OCCO5)CS3)CC2)cc1,inactive
19,COc1cccc(CC(=O)Nc2nc(-c3ccc(OC)c(OC)c3)cs2)c1,inactive
20,O=C(Cc1cccs1)NCc1cccc(C(F)(F)F)c1,2.51 µM (active)
21,Cc1ccc(C(=O)Nc2ncccc2C)cc1S(=O)(=O)N1CCOCC1,inactive
22,CC(=O)Oc1ccc(-c2cccc(C(=O)N3CCCCC3)c2)cc1,inactive
23,Cc1cccc(C)c1NC(=O)COC(=O)c1c(C)nn(-c2ccccc2)c1C,inactive

row,SMILES,Potency
1,CN(Cc1cnccn1)C(=O)c1cc(COc2cccc(C(F)(F)F)c2)on1,inactive
2,O=C(O)C1CCCCC1C(=O)Nc1ccc(Cl)cc1 (stereo not given),inactive
3,Cc1ccc(Oc2cnn(-c3ccccc3)c(=O)c2Br)cc1,inactive
4,CCn1nc(C(=O)Nc2ccc(N3CCOCC3)cc2)c2ccccc2c1=O,inactive
5,Nc1nnc(SCC(=O)NCC(=O)Nc2ccc(F)c(F)c2F)s1,inactive
6,Cc1cccc(-n2ncc3c(N4CCc5ccccc54)ncnc32)c1,2 µM (active)
7,COc1ccc(/C=C/c2nnc(NC(=O)C(C)C)s2)cc1,inactive
8,CCOc1ccc(/C=N/Nc2nncc(-c3ccccc3)n2)cc1OC,inactive
9,O=C(O)c1ccc(N/N=C/c2cn(-c3ccccc3)nc2-c2cccs2)cc1,0.447 µM (active)
10,CCC1=NN2C(=N)/C(=C/c3cc(C)n(-c4ccccc4)c3C)C(=O)N=C2S1,inactive
11,CC(=O)c1ccc(NC(=O)c2sc3nc4n(c(=O)c3c2C)CCCCC4)cc1,inactive
12,C=CCn1c(=O)c(C(=O)Nc2ncccc2O)c(O)c2ccccc21,inactive
13,O=C(CN1CCN(S(=O)(=O)/C=C/c2ccccc2)CC1)Nc1ccc(N2CCOCC2)cc1,inactive
14,CCNC(=O)c1cccc(NC(=O)C2CC(=O)N(CCc3ccccc3)C2)c1 (stereo not given),inactive
15,COC(=O)c1cc(Oc2ccc(S(=O)(=O)N3CCOCC3)cc2[N+](=O)[O-])cc(C(=O)OC)c1,inactive
16,Cc1occc1C(=O)Nc1nnc(C2CCCCC2)s1,2.82 µM (active)
17,N#Cc1ccccc1S(=O)(=O)N1CCN(Cc2c(O)ccc3ccccc23)CC1,inactive
18,O=C(COC(=O)c1ccccc1Br)Nc1nnc(-c2ccccc2)o1,inactive
19,O=C(CSc1nc2ccccc2[nH]1)Nc1nc(-c2ccccc2)c(-c2ccccc2)o1,inactive
20,CC(C)CNC(=S)Nc1ccc(F)cc1,inactive
21,COc1ccc(-c2n[nH]c(C)c2-c2ccccc2OC)c(O)c1,inactive
22,Cc1ccc(C)c(NC(=O)CCC(=O)NNC(=O)c2cccs2)c1,inactive
23,CCC(=O)Nc1ccc(C(=O)Nc2cc(C)on2)cc1,inactive

row,SMILES,Potency
1,O=C(COc1ccc(Cl)cc1)Nc1ccc2oc(=O)ccc2c1,inactive
2,Cc1cc(SCc2c(F)cccc2Cl)nc(=O)[nH]1,inactive
3,Cc1csc(NC(=O)CSc2nc(=O)n(CCCN(C)C)c3c2CCC3)n1,inactive
4,O=C(NCCc1csc(-c2ccccc2)n1)c1ccccc1F,inactive
5,CC(C)Cn1c(N)c(C(=O)COC(=O)C2CCCN2C(=O)c2cccs2)c(=O)n(C)c1=O (stereo not given),inactive
6,O=C(Nc1ccccc1)c1ccccc1NC(=O)C(F)(F)F,inactive
7,COc1cccc(CNC(=O)COC(=O)CN2C(=O)NC3(CCCCC3C)C2=O)c1 (stereo not given),inactive
8,COc1ccc(OCCCC(=O)NCCc2ccccc2)cc1,inactive
9,C=CCNC(=O)c1ccc2c3n(nc2c1)-c1ccc(C)cc1CO3,0.891 µM (active)
10,CC(C)n1ncc2c(C(=O)NCc3ccccc3CN(C)C)cc(C3CC3)nc21,inactive
11,Cn1c(N)c(C(=O)COC(=O)COc2ccc(Cl)cc2)c(=O)n(C)c1=O,inactive
12,Cc1cccc(C)c1NC(=O)CNC(=O)C1CCCC1,inactive
13,O=C(O)c1ccccc1C(=O)Nc1nc(-c2ccccc2)cs1,inactive
14,CCC[C@H]1CCCC/C=C\CCCC(=O)OCCN1C(=O)OC(C)(C)C,inactive
15,COc1ccc(CNC(=O)CNC(=O)c2sc3ccccc3c2Cl)cc1OC,inactive
16,O=C(NNC(=O)c1ccco1)Nc1ccccc1,inactive
17,CC(=O)Nc1ccc(/C=N/NC(=O)c2cccs2)cc1,1.26 µM (active)
18,CN(CC(=O)Nc1ccc(F)cc1)CC(=O)N1CCCCC1,inactive
19,Cc1noc(C)c1C(=O)Nc1ccccn1,inactive
20,Cc1cccc(NC(=O)Nc2cccc(Oc3c(F)c(F)c(F)c(F)c3F)c2)c1,inactive
21,O=C(COC(=O)CCCSc1nc2ccccc2[nH]1)Nc1ccc(Oc2ccccc2)cc1,inactive
22,Cc1ccc(-n2nc3ccc(NC(=O)/C=C/c4ccco4)cc3n2)cc1C,inactive
23,COc1ccc(Cc2nnc(NC(=O)c3ccc(OC)cc3OC)s2)cc1,inactive

row,SMILES,Potency
1,CCS(=O)(=O)C1=NSC2=NC(=O)/C(=C\c3cc(C)n(-c4cccc(OC)c4)c3C)C(=N)N21,inactive
2,COc1ccc(OC)c(-c2csc(NC(=O)COC(=O)C3CC3)n2)c1,inactive
3,Cn1c(-c2ccc(F)cc2)cc2onc(-c3ccccc3Cl)c2c1=O,0.891 µM (active)
4,CN(C)c1nnnn1-c1ccc(Cl)cc1,inactive
5,CCc1nnc(NC(=O)CCCSc2nc3ccccc3[nH]2)s1,inactive
6,Cc1cccc(-c2nc(Nc3ccc(O)cc3)c3ccccc3n2)c1,inactive
7,COc1ccc2ccn(C)c2c1,inactive
8,Cc1c(C(=O)NNC(=O)c2ccncc2)oc2ccccc12,inactive
9,CCCc1ccc(-c2csc(NC(=O)Cc3cccs3)n2)cc1,inactive
10,O=C(c1cc(-c2ccc(O)cc2)on1)N1CCCc2ccccc21,inactive
11,Cc1ccc(Nc2nc(N)nc(CSc3nnc(C)s3)n2)cc1,4.47 µM (active)
12,O=C(OCC(=O)N1CCc2ccccc21)c1ccc([N+](=O)[O-])cc1,inactive
13,COc1ccc(NC(=O)Cn2cc(C(=O)c3ccncc3)c(=O)c3cc(C)ccc32)cc1Cl,inactive
14,Cc1sc2ncn(CC(=O)NCCCC(=O)NCc3ccc(F)cc3)c(=O)c2c1C,inactive
15,Cc1cc(-c2n[nH]c(=S)n2/N=C/C(Br)=C/c2ccccc2)n[nH]1,inactive
16,CS(=O)(=O)c1ccc2nc(NC(=O)C3CCCCC3)sc2c1,inactive
17,Cc1cc(C(=O)COC(=O)CCCN2C(=O)c3ccccc3C2=O)c(C)n1C,inactive
18,Cc1ccc(N(CC(=O)NCC2CCCO2)C(=O)CNS(=O)(=O)c2ccc(Cl)cc2)cc1 (stereo not given),inactive
19,Nc1ccc(-c2sc(N)nc2-c2ccccc2)cc1,inactive
20,CN(Cc1cccnc1)C(=O)c1cc(COc2ccc3ncccc3c2)on1,inactive
21,Cc1ccc(SCCC(=O)NC(C(C)C)C(C)C)cc1,inactive
22,CCCCCCCCC(=O)NCCOc1ccccc1,inactive
23,Cc1ccc(NC(=O)NC(=O)c2ccccc2)cc1F,0.398 µM (active)

row,SMILES,Potency
1,N#Cc1ccc(CN2CCN(CC(=O)Nc3ccccc3C(=O)NC3CC3)CC2)cc1,inactive
2,Cc1cc2c(=O)n(C)c(SCC(=O)c3cc4ccccc4o3)nc2s1,inactive
3,COc1ccc2cc(C(=O)O)n(CC(=O)c3ccccc3)c2c1,inactive
4,CC(=O)Oc1ccc2c(c1)C(=O)c1ccccc1C2=O,inactive
5,OC(c1nnc(-c2ccccc2)o1)c1cccs1 (stereo not given),4.47 µM (active)
6,Cc1c(C(=O)Nc2ccccn2)oc2ccc(Br)cc12,3.55 µM (active)
7,COc1ccc(C2(C)ON(c3ccccc3C(F)(F)F)C2=O)cc1 (stereo not given),inactive
8,CSCC[C@H](NC(=O)OC(C)(C)C)C(=O)N/N=C/c1cc2ccc(C)cc2nc1Cl,inactive
9,COc1ccccc1N1CCN(C(=O)Cn2nnc(-c3cccs3)n2)CC1,inactive
10,O=C(Nc1nnc(C2CC2)s1)c1cc(Cl)sc1Cl,inactive
11,O=C(c1cc(COc2cccc(C(F)(F)F)c2)on1)N1CCSCC1,inactive
12,O=C(Nc1ccc2c(c1)OCCO2)C1CCCN(c2ncccn2)C1 (stereo not given),0.316 µM (active)
13,FC(F)(F)c1ccnc(Oc2ccc(C3=NCCS3)cc2)c1,0.708 µM (active)
14,COc1cc(C(=O)NNC(=O)CN2C(=O)NC3(CCCC3)C2=O)cc(OC)c1OC,inactive
15,OCCCN1c2ccccc2Nc2nnc(-c3ccccc3)cc21,2 µM (active)
16,Cc1ccsc1C(=O)OCC(=O)Nc1cccc(F)c1,inactive
17,COc1ccccc1C(=O)Nc1ccc(C)c(S(=O)(=O)N2CCCCC2)c1,inactive
18,O=C(OCc1nnc(-c2ccccc2)o1)c1ccc2c(c1)C(=O)N(CCc1ccccc1)C2=O,inactive
19,CCOc1cccc2cc(C(=O)OCC(=O)Nc3c(C)cccc3CC)c(=O)oc12,inactive
20,O=C(CSc1nc2ccc([N+](=O)[O-])cc2[nH]1)c1ccc(Cl)cc1,inactive
21,Nc1[nH][nH]c(=O)c1N=Nc1ccc2c(c1)OCO2,3.55 µM (active)
22,COc1cc2ccccc2cc1C(=O)Nc1ccc(NC(=O)c2cccs2)cc1,inactive
23,COc1ccc(NC(=S)N2CCCC(CO)C2)c(OC)c1 (stereo not given),inactive
